Data taken from the supplement of paper PMC13380429.

System: Vero E6 infected with SARS-CoV-2
Experiment: inhibition of SARS-CoV-2 cytopathic effect; higher = more antiviral protection, active = above 15
Details: 48 h

Measured: inhibition of SARS-CoV-2 cytopathic effect

O=C(O)CCC/C=C\C[C@@H]1[C@@H](/C=C/[C@@H](O)COc2cccc(Cl)c2)[C@H](O)C[C@@H]1O (racemic) [cloprostenol-(+/-)]
inactive: 1 nM -2.05% | 8.33 nM 0.95% | 100 nM 2.48% | 833.33 nM 5.03% | 10000 nM 0.05%

COc1cccc2c1C(=O)c1c(O)c3c(c(O)c1C2=O)C[C@@](O)(C(=O)CO)C[C@@H]3O[C@H]1C[C@H](N)[C@H](O[C@@H]2CCCCO2)[C@H](C)O1 [pirarubicin]
inactive: 1 nM -1.57% | 8.33 nM -0.32% | 100 nM -0.19% | 833.33 nM -1.24% | 10000 nM -2.07%

Cc1c(OCC(F)(F)F)ccnc1C[S+]([O-])c1nc2ccccc2[nH]1 (stereo not given) [lansoprazole]
inactive: 1 nM 3.22% | 8.33 nM 0.73% | 100 nM -0.31% | 833.33 nM -1.96% | 10000 nM -1.14%

c1ccc(-c2n[nH]c3c2oc2ccccc23)cc1
inactive: 1 nM -0.45% | 8.33 nM -5.74% | 100 nM 1% | 833.33 nM 2.4% | 10000 nM -0.82%

CCOc1cc(OCC)c(C(=O)CCC(=O)O)cc1OCC [trepibutone]
inactive: 1 nM -2.61% | 8.33 nM 0.72% | 100 nM -0.04% | 833.33 nM -0.1% | 10000 nM 0.69%

CCCc1ccc(C(=O)O)cc1 [4-propylbenzoic-acid]
inactive: 1 nM -0.54% | 8.33 nM 0.51% | 100 nM -0.57% | 833.33 nM -0.84% | 10000 nM 1.58%

Cc1cn2nc([C@@H]3CCCCN3C(=O)c3cc(Cl)ccc3NS(C)(=O)=O)cc2nc1N1CC[C@H](N)C1 [presatovir]
inactive: 1 nM 2.31% | 8.33 nM 0.48% | 100 nM -1.98% | 833.33 nM -1.96% | 10000 nM -4.09%

CCc1cc2c(cc1N1CCC(N3CCOCC3)CC1)C(C)(C)c1[nH]c3cc(C#N)ccc3c1C2=O [alectinib]
inactive: 1 nM 0.52% | 8.33 nM 1.4% | 100 nM -0.38% | 833.33 nM -1.14% | 10000 nM 0.15%

NC[C@H]1O[C@H](O[C@H]2[C@H](O)[C@@H](O[C@H]3O[C@H](CO)[C@@H](O)[C@H](N)[C@H]3O)[C@H](N)C[C@@H]2N)[C@H](N)[C@@H](O)[C@@H]1O [bekanamycin]
inactive: 1 nM -0.6% | 8.33 nM -0.02% | 100 nM -0.32% | 833.33 nM 0% | 10000 nM -1.85%

Cc1cc(C(C)(C)C)c(O)c(C)c1CC1=NCCN1 [oxymetazoline]
inactive: 1 nM 0.98% | 8.33 nM 1.83% | 100 nM 1.85% | 833.33 nM 1.64% | 10000 nM 0.31%
